Our source for the max response, negative = inhibition and Potency values is PubChem BioAssay AID504847 (National Center for Advancing Translational Sciences (NCATS), 2011).

Where “and” joins values, the source holds several entries; their conditions need not be identical. Identical values can stand only once. About 3,700 (0.93%) of roughly 400,000 compounds were called active. Another 3% or so got no clear call; they are omitted. The call rests on the fitted dose curve; in most records, active means well fitted inhibition curve with a large enough effect; inconclusive means small, poorly fitted or top-dose-only effect, or another doubt; inactive means no such curve, though single readings can be large or run the other way. The sample as a whole holds a higher share of actives than the screen did.
On the % scale 0 is the no-effect control and ±100 the full control effect; potency means the concentration at half of the fitted maximal effect.

Chain of Vitamin D3 receptor (Homo sapiens) (P11473 whole entry, looked up): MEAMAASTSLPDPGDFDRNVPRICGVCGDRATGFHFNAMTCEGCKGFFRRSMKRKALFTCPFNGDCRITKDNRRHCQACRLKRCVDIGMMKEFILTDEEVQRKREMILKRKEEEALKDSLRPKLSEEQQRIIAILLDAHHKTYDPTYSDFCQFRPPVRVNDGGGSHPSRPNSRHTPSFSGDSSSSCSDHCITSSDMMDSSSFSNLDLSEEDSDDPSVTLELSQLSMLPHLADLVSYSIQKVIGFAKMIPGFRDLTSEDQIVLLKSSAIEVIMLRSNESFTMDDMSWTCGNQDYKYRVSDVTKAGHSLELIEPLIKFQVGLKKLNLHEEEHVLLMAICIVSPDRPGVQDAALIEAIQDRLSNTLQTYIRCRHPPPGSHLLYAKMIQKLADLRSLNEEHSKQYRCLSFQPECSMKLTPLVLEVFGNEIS

The experiment deals with Vitamin D3 receptor (Homo sapiens) (UniProt P11473). Briefly: Inhibitors of the vitamin D receptor (VDR): qHTS. The note with it: VDR-SRC2-3 peptide fluorescence polarization, 2 h; max response, negative = inhibition: stronger effect = lower value. An outline of the steps:
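Compounds are added to VDR with labelled SRC2-3 coactivator peptide and held 2 h at room temperature. Inhibition of the VDR–peptide interaction is then read as a change in fluorescence polarization.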
Take `CCOC(=O)c1ccc(-c2ccc(/C=C(\C#N)C(=O)Nc3ccc(OCC)cc3)o2)cc1`: the max response, negative = inhibition is -4.51% (inactive).

On to `CCOC(=O)c1c(NC(=O)COc2cc(C)ccc2C(C)C)sc(C)c1C`, for which the Potency is 39.8 µM (active). For `CCOC(=O)C1(CCOC)CCN(Cc2cc3ccccc3s2)CC1`, the Potency was 44.7 µM (active). Consider `COC(=O)c1sc(-c2ccc(C(C)(C)C)cc2)cc1NC(=O)/C=C/C(=O)O`, for which the Potency is 28.2 µM (active). Turning to `Cc1ccc(NC(=O)CN2CCC(C(N)=O)CC2)cc1[N+](=O)[O-]`, the max response, negative = inhibition is -4.1% (inactive). Same read-out and setting: as for `NC(=O)CSc1oc(-c2cccs2)nc1S(=O)(=O)c1ccccc1`, the figure is 2.03% (inactive). For `Cc1cccc(OCCSc2nc3ccc(NC(=O)COc4ccccc4C)cc3s2)c1`, the max response, negative = inhibition was 4.41% (inactive). As to `Cn1cccc1/C=C1\SC(=S)N(NC(=O)c2ccc(Cl)cc2)C1=O`, the max response, negative = inhibition was -22.2% (inactive). The same measure, in the same setting: as for `CCOC(=O)c1ccc(CN(Cc2ccccc2)S(=O)(=O)c2ccc(Cl)cc2)cc1`, the figure is 9.71% (inactive); as for `Cc1oc(-c2ccccc2)nc1Cn1c(SCc2cccc(C(F)(F)F)c2)nc2cccnc21`, 2.78% (inactive). The same measure, in the same setting: under `O=C(NCc1ccccc1)c1ccc2c(c1)nc1n2CCCCC1` stands 12.2% (inactive). For the compound `Cc1c(Br)cc(C(=O)N2CCCCCC2)c(C)c1C`, the max response, negative = inhibition is -2.34% (inactive). On the same count and under the same terms, under `CCCn1c2ccccc2c2cnn(CC(=O)N(CC)c3cc(C)ccc3C)c(=O)c21` stands 3.02% (inactive); under `COc1ccc(NC(=O)CSc2nc3ccccc3n2CC(=O)N2CCCCC2C)cc1` (stereo not drawn), -0.157% (inactive). The same measure, in the same setting: as for `Cc1ccc(S(=O)(=O)N2CCN(C(=O)N3CCOCC3)CC2)c(C)c1`, the figure is -13.6% (inactive); as for `N#Cc1c(N)sc2c1CCN(C(=O)OCc1ccccc1)C2`, -3.82% (inactive). Consider `CC(=O)Oc1c2c(c3c(c1CC=C(C)C)O[C@@]14C(=CC5CC1C(C)(C)OC4(C/C=C(\C)C(=O)O)C5=O)C3=O)OC(C)(CCC=C(C)C)C=C2` (stereo partly drawn), for which the Potency was 3.16 µM (active). Turning to `O=c1cc2nc(-c3ccccc3)nc(SCCOc3ccc(Cl)cc3)n2[nH]1`, the max response, negative = inhibition was 11.1% (inactive). Turning to `O=C(Nc1ccc(N2CCOCC2)cc1)c1ccc(-c2ccccc2[N+](=O)[O-])o1`, the max response, negative = inhibition is -16.6% (inactive). Consider `O=C(c1cccnc1)N(Cc1ccccc1)C(=O)c1cccnc1`, for which the max response, negative = inhibition is -6.19% (inactive). Still for that read-out and setting: as for `CCOc1cccc(NC(=O)CSc2ncc(-c3ccc(Cl)cc3)[nH]2)c1`, the figure is -19.8% (inactive); as for `O=C(CSc1nnc(CNC(=O)c2ccccc2)n1-c1ccc(F)cc1)Nc1ccccc1F`, 2.71% (inactive).

Turning to `O=C(NCCCc1ccccc1)c1ccc2c(c1)sc1nc(-c3ccc(F)cc3)cn12`, the max response, negative = inhibition is 9.26% (inactive). Take `Cc1ccc(C)c(NC(=O)CSC2=Nc3ccccc3N=C(c3ccc(F)cc3)C2)c1`: the max response, negative = inhibition is 4.3% (inactive). As to `Cc1cccc(N2CCN(C(=O)Cn3ncc4c5ccccc5n(C)c4c3=O)CC2C)c1` (stereo not drawn), the max response, negative = inhibition was 4.17% (inactive).

Regarding `CSc1nc(C)cc(SC(C(C)=O)C(=O)Nc2ccccc2)n1` (stereo not drawn), the Potency is 79.4 µM (active). Regarding `Cc1ccc(Cn2c(C)nc3c(c2=O)c2nc4ccccc4nc2n3Cc2ccco2)cc1`, the Potency is 56.2 µM (active). Regarding `COc1ccc(CCNC(=O)c2ccc(CSCc3ccc(C)cc3)o2)cc1OC`, the max response, negative = inhibition was 9.55% (inactive). The same measure, in the same setting: as for `CCOC(=O)c1nnn(CC(=O)NC(=O)Nc2ccccc2F)c1C(=O)OCC`, the figure is 1.08% (inactive). On to `CCCCCCCCCCCCCCCCO`, for which the max response, negative = inhibition was 0.1% (inactive) and 6.37% (inactive). Turning to `O=C(c1ccco1)N1CCC2(CC1)CN(c1ncccn1)C2`, the max response, negative = inhibition is -6.75% (inactive). As to `COc1ccc(-c2nc3ccccc3s2)cc1NC(=O)COc1ccccc1C`, the max response, negative = inhibition was 1.1% (inactive). On the same count and under the same terms, under `C#CCOc1ccccc1/C=C1/C(=O)ON=C1C` stands -13.5% (inactive); under `CC(C)(C)c1ccc(S(=O)(=O)Nc2ccc(O)c(Sc3nc4ccccc4s3)c2)cc1`, -10.5% (inactive); under `CCCCNC(=O)c1ccc2c(c1)NC(=O)C(C(C)C)N2` (stereo not drawn), -3.65% (inactive). In the case of `CCOC(=O)C1CCN(C(=O)Nc2ccc(Cl)cc2)CC1`, the max response, negative = inhibition is 6.67% (inactive).

Take `O=C(O)c1ccccc1NC(=O)c1ccccc1-c1ccccc1C(=O)O`: the max response, negative = inhibition was -22.4% (inactive). Same read-out and setting: as for `CCOc1ccc(NC(=O)Cn2c(C)ccc(C#N)c2=O)cc1`, the figure is -0.0869% (inactive); as for `Cc1c(Cl)cccc1NC(=O)c1noc2c1CCCC2`, -14.6% (inactive); as for `CCOC(=O)Cc1csc(SCC(=O)Nc2ccc(C)cc2F)n1`, -24.6% (inactive). Consider `O=C1C(Cl)=C(Oc2ccccc2)C(=O)c2ccccc21`, for which the Potency was 7.08 µM (active). Regarding `CC(=O)c1cccc(NC(=O)c2cc(C)nn2-c2ccccc2)c1`, the max response, negative = inhibition is -12.6% (inactive). On the same count and under the same terms, as for `CCC(=O)Nc1ccc2nc(SCC(=O)N3CCc4ccccc43)sc2c1`, the figure is 13% (inactive). Consider `COc1cccc(C(=O)NCCS(=O)(=O)NCC2CCCO2)c1` (stereo not drawn), for which the max response, negative = inhibition was -19.7% (inactive). The same measure, in the same setting: under `Cc1ccc(-n2c(=O)c3cccnc3n2CC(=O)Nc2ccccc2C(F)(F)F)cc1C` stands 10.3% (inactive); under `CCCCC/C=C\C[C@H](O)/C=C/C=C/C=C/[C@@H](O)CCCC(=O)O`, 7.71% (inactive). Consider `O=C(Nc1ccccc1-c1ccccc1)c1cccs1`, for which the Potency was 70.8 µM (active). As to `O=c1cc(O)c(-c2cccc(C(F)(F)F)c2)c(Cl)[nH]1`, the max response, negative = inhibition was 13.8% (inactive).

With `CCOC(=O)c1c(S(=O)(=O)N2CCCC(C(=O)NCc3cccc(C)c3)C2)c(C)n(C)c1C` (stereo not drawn), the max response, negative = inhibition is 14.2% (inactive). Still for that read-out and setting: as for `Cc1cccc2nc(-c3ccc(Cl)s3)c(Nc3ccc4c(c3)OCCO4)n12`, the figure is -14.5% (inactive); as for `CCOc1ccc(NC(=O)CN(Cc2ccccc2)S(=O)(=O)c2ccc(Cl)cc2)cc1`, 3.79% (inactive). `COc1ccccc1-c1cc(C(F)(F)F)nc(S(=O)(=O)CCCC(=O)Nc2ccc(F)cc2F)n1`: the Potency was 56.2 µM (active). As to `CC1CCCN(C(=O)c2cc(-c3ccco3)nc3ccccc23)C1` (stereo not drawn), the Potency is 35.5 µM (active).

As for `CCN1/C(=C/C(=S)Nc2ccccc2)Sc2ccccc21`, the Potency was 70.8 µM (active). Take `COc1ccc(Cl)cc1NC(=O)CSc1nc(-c2cccs2)cc(C(F)(F)F)n1`: the max response, negative = inhibition was -17% (inactive). As for `COc1cc(-c2cc3n(C)c(C)c(CCC(=O)Nc4ccc(F)cc4)c(=O)n3n2)cc(OC)c1OC`, the max response, negative = inhibition is -2.64% (inactive). `COc1ccc(OC)c(-c2noc(N3CCN(c4cc(Cl)ccc4C)CC3)n2)c1`: the max response, negative = inhibition was 13.2% (inactive). On to `Cc1ccc(-c2nn3c(=O)cc(CN4CCN(S(=O)(=O)c5ccc(Cl)cc5)CC4)nc3s2)cc1`, for which the max response, negative = inhibition is 6.31% (inactive).
